Experimental findings from PubChem BioAssay AID624352 (Sanford-Burnham Center for Chemical Genomics, 2012) are described below.

Hit rate of the full screen: of about 360,000 compounds, about 2,600 (0.72%) were called active. Shown is part of a subset that was picked to be rich in actives. Values without a mark were called inactive.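 The calls were made as follows: active = inhibition of the luminescence signal of 40% or more relative to plate controls, in a single-dose primary screen at 18.75 µM; inactive = the rest.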

A short description of this assay: blockers of HIF-2a driven luciferase – luminescence, 786-0 RCC cells, primary screen (AID 624352). The conditions noted are these: 786-0 RCC cells HIF-2a reporter, overnight, at 18.8 µM, hits give high values.
`CCOc1ccc(OCC(=O)Nc2c3c(nn2C(C)(C)C)CS(=O)(=O)C3)cc1`: the inhibition (in general, the drop in the measured response relative to a control, in per cent) was -1.94%.

In the case of `COc1ccc(-c2cc(C(F)(F)F)nc(S(C)(=O)=O)n2)cc1OC`, the inhibition was 94.1% (active).

On to `Cc1cc(-c2n[nH]c(=S)n2/N=C/C(Br)=C/c2ccccc2)n[nH]1`, for which the inhibition is 87% (active).

As for `Cc1ccc(S(=O)(=O)N(CC(=O)Nc2cccc([N+](=O)[O-])c2)Cc2ccc(Cl)cc2)cc1`, the inhibition is 8.15%.

In the case of `CC(C)CCOc1ccc(C(=O)C[N+]2(C)CCOCC2)cc1`, the inhibition was 12.3%.

In the case of `O=c1c2ccccc2cnn1Cc1n[nH]c(=S)n1-c1ccccc1F`, the inhibition is 13.1%.

For `C[C@@H]1CN([C@H](C)CO)C(=O)CCCn2nncc2CO[C@@H]1CN(C)S(=O)(=O)c1cccc(C#N)c1`, the inhibition was 13.2%.

Regarding `O=C(CN1CCN(C2CCS(=O)(=O)C2)CC1)N1N=C(c2ccc(Cl)cc2)CC1c1ccco1` (configuration not stated), the inhibition was 47.5% (active).

As for `Cc1ccc(CNC(=O)COC(=O)C2CCC2)cc1`, the inhibition is 2.35%.

For the compound `CN(C)S(=O)(=O)c1cc(NC(=O)CN2C(=O)NC3(CCCc4ccccc43)C2=O)ccc1Cl` (configuration not stated), the inhibition is 12.2%.

As for `Cc1ccc(NNC(=O)c2cccs2)cc1Cl`, the inhibition was -22.8%.

Turning to `C[C@@H]1CN([C@@H](C)CO)C(=O)c2cccc(NS(=O)(=O)c3ccc(F)cc3)c2O[C@H]1CN(C)C(=O)NC1CCCCC1`, the inhibition is -10.3%.

Turning to `C/C(=C\c1ccccc1)C1NC(=O)c2c(sc3c2CCCC3)N1` (configuration not stated), the inhibition was -140%.

On to `OC(c1cc(Cl)cc(Cl)c1)c1ncc(-c2ccccc2C(F)(F)F)[nH]1` (configuration not stated), for which the inhibition was 14.7%.

On to `CC(C)CN(C(=O)c1ccc2c(c1)OCO2)C1CCS(=O)(=O)C1` (configuration not stated), for which the inhibition is 24.2%.

In the case of `CC[C@]1(c2ccccc2OC)C(=O)N(C(=O)OC)N1C(=O)OC`, the inhibition was 18.5%.

For the compound `Fc1ccc2c(c1)C(c1cccnc1)=NNC(c1cccs1)=N2`, the inhibition was 0.189%.

Consider `Cc1cccc(OCCC(=O)Nc2cc(S(=O)(=O)N3CCCCC3)ccc2N2CCOCC2)c1`, for which the inhibition is -42.8%.

With `NS(=O)(=O)c1cc2c(cc1Cl)NC(C(Cl)Cl)NS2(=O)=O` (configuration not stated), the inhibition was 2.3%.

On to `Cc1cc(Cl)c(S(=O)(=O)NCCC(=O)O)cc1OCC(N)=O`, for which the inhibition was 0.473%.

With `C=CCC[C@@H](Cc1ccc(F)cc1)C(=O)O[C@H](CNC(=O)[C@H](CC=C)CC(=O)N(CCO)Cc1ccccc1)c1ccccc1`, the inhibition is 12.7%.

With `COc1ccc(S(=O)(=O)N2CCN(C(=O)NC3CCCCC3)CC2)cc1`, the inhibition is 12.4%.

With `CC(=O)Nc1ccc(CC#N)cc1`, the inhibition was 18.5%.

`Cc1ccc(C2=NN(C(=O)CSc3nc(N)cc(N)n3)C(c3ccco3)C2)cc1` (configuration not stated): the inhibition was 24.9%.

Take `CCc1ccc(Oc2nc([N+](=O)[O-])nn2C)cc1`: the inhibition is -0.728%.

For `CC1CN(C(=O)COC(=O)c2cccc(NS(=O)(=O)c3ccccc3)c2)CC(C)O1` (configuration not stated), the inhibition was 10.2%.

`COC(=O)c1sccc1NC(=O)CSc1ccccc1NS(=O)(=O)c1cc(Cl)ccc1Cl`: the inhibition is 7.65%.

On to `CC1CCCN(C(=O)c2ccc3c(c2)C(=O)N(CCC2=CCCCC2)C3=O)C1` (configuration not stated), for which the inhibition is 2.05%.

For the compound `CC(C)C1Nc2c(C(=O)O)cccc2C(Nc2ccccc2C(=O)O)C1(C)C` (configuration not stated), the inhibition is 19%.

Regarding `O=C1C=CC(=O)N1c1ccc(N2CCCCC2)cc1`, the inhibition was 69.5% (active).

In the case of `COc1ccc2nc(-c3ccccn3)ccc2c1`, the inhibition is -77.1%.

Take `Cc1csc(NC(=O)CSc2ccc(-c3ccc(F)cc3)nn2)n1`: the inhibition is -4.55%.

In the case of `N#C/C(=C(\O)C(F)(F)F)c1nnc2n1CCCCC2`, the inhibition is 19.1%.

Regarding `CCOC(=O)c1c(C)[nH]c2c1-c1ccccc1C(=O)C2=O`, the inhibition is 96.1% (active).

Take `COc1ccccc1CN(C)c1nnnn1-c1ccccc1`: the inhibition was 15.6%.

Consider `C=CCOc1ccccc1CNn1c(C)n[nH]c1=S`, for which the inhibition was 21.3%.

For `Cc1ccc(-c2nc3ccc(Br)cn3c2Cc2ccccc2C(F)(F)F)cc1`, the inhibition was -290%.

Turning to `O=C(CC1SC(=Nc2ccccc2)N(Cc2ccccn2)C1=O)Nc1cccc(Cl)c1` (configuration not stated), the inhibition is -84.7%.

In the case of `O=C(CN1C(=O)/C(=C\c2ccc(C(F)(F)F)cc2)Sc2ccccc21)NCc1ccco1`, the inhibition was -23.3%.

Take `COc1ccc(-c2oc3ncn(Cc4ccco4)c(=N)c3c2-c2ccc(OC)cc2)cc1`: the inhibition is 8.92%.

Consider `COc1cccc(C(NC(C)=O)c2nc(-c3cnc4ccccc4c3)cs2)c1` (configuration not stated), for which the inhibition is -32.9%.

For `COc1ccc(OC)c2c(N)c(C#N)c(C(F)(F)C(F)(F)F)nc12`, the inhibition was 8.83%.

As for `O=C(O)CCn1c(O)c(C=C2N=c3ccccc3=N2)sc1=S`, the inhibition is 48.3% (active).

As for `CCOc1ccc(CN2CCN(Cc3ccc4cc(F)ccc4n3)CC2CCO)cc1` (configuration not stated), the inhibition is 12.7%.

In the case of `COC(=O)c1ccc(COC(=O)c2cnccn2)cc1`, the inhibition is 9.27%.

Regarding `O=C(Nc1ccc(OCC(=O)N2CCOCC2)cc1)c1cc(F)c(F)cc1Cl`, the inhibition was -39.3%.

Take `Cc1c(Cl)cccc1NC(=O)CCC(=O)N/N=C/c1ccco1`: the inhibition was 6.46%.

Turning to `C=CCOc1ccc(/C=C2\SC(=S)N(CCC(=O)O)C2=O)cc1`, the inhibition is 90.6% (active).

As for `CC(=O)Nc1ccc(NC(=O)C(C)OC(=O)c2ccccc2C(=O)c2ccc(Cl)c([N+](=O)[O-])c2)cc1` (configuration not stated), the inhibition is 19.2%.

`CN(C(=O)Nc1ccc(Cl)cc1)n1cnc2ccccc2c1=O`: the inhibition is -36.5%.

Take `CCn1cc(CNC(=O)c2cc([N+](=O)[O-])c(C)c([N+](=O)[O-])c2)cn1`: the inhibition was 8.39%.

Take `CNC(=O)NC(=O)C(C)N1CCN(C/C=C/c2ccccc2)CC1` (configuration not stated): the inhibition was 16.3%.

`C/C(=C\C(=O)c1ccccc1)Nc1cccc(O)c1`: the inhibition was -359%.

Take `COc1cccc2c(C)c(C(=O)O)[nH]c12`: the inhibition was 47% (active).

As for `Cc1ccc(N(Cc2ccccc2O)C(=O)c2ccccc2F)cc1`, the inhibition was 16.1%.

On to `CC(C)(O)C1=C[N+](=O)CC=C1`, for which the inhibition is -0.393%.

Turning to `Cc1ccc(C(=O)Nc2c(-c3ccccc3)[nH][nH]c2=O)cc1`, the inhibition is -3.55%.

On to `O=C(CCS(=O)(=O)c1ccccc1)NC1CCCC1`, for which the inhibition was -146%.

Take `N#CC1=C(N)OC2=C(C(=O)CCC2)C1C1CC=CCC1` (configuration not stated): the inhibition was -5.19%.

`CCCC(C(=O)N1CCOCC1)N1C(=O)C2C3C=CC(C3)C2C1=O` (configuration not stated): the inhibition is 5.26%.

`O=C(Nc1ccccc1C(=O)O)c1cc(S(=O)(=O)N2CCCCC2)cs1`: the inhibition is -9.72%.

Regarding `COc1ccccc1C(=O)c1ccccc1C(=O)c1ccccc1`, the inhibition is 12%.

Regarding `Cc1ccc(N2CC(C(=O)N3CCC4(CC3)CC(=O)c3ccccc3O4)CC2=O)cc1C` (configuration not stated), the inhibition is 2.59%.

Consider `O=C(NNC(=S)NCCCN1CCOCC1)c1ccncc1`, for which the inhibition is 9.32%.

For `COc1ccc(/C=C2/SC(=O)N(CCCCCC(=O)Nc3ccccc3C(=O)O)C2=S)cc1`, the inhibition is 84.2% (active).

Turning to `COC(=O)CSc1nc2c(c(C3CC=CCC3)c1C#N)CCC2` (configuration not stated), the inhibition is 0.0766%.

Turning to `C[C@H]1CN([C@@H](C)CO)C(=O)CCCn2cc(nn2)CO[C@@H]1CN(C)S(=O)(=O)c1cccs1`, the inhibition was 6.28%.

Regarding `CC(=O)Nc1ccc(/C(C)=N/NC(=O)CN(c2ccccc2Br)S(C)(=O)=O)cc1`, the inhibition is 1.74%.

Turning to `O=C(NC1=CC(=O)c2ccccc2C1=O)c1ccccc1`, the inhibition is 92.9% (active).

On to `CCOc1cc(/C=N/NC(=O)OC)ccc1OCCSc1ccc(Cl)cc1`, for which the inhibition was -1.68%.

For `CC(CC(=O)O)CC(=O)NNC(=O)c1cccc(Br)c1` (configuration not stated), the inhibition was 15.7%.

Take `CN(C)CCNC(=O)c1ccc(Cl)c2cc3ccccc3nc12`: the inhibition is 43.6% (active).

Regarding `Cc1cc(C)nc(S/C=C/C(=O)c2ccccc2)n1`, the inhibition is 69.1% (active).

As to `Cn1c(=O)n(C)c2cc(CNc3ccc(N4CCOCC4)c(C(=O)O)c3)ccc21`, the inhibition was 15.1%.

Regarding `COc1ccc2c(c1OC)C(=O)OC2Nc1nc(-c2ccccc2)cs1` (configuration not stated), the inhibition is 57.8% (active).

With `CCCN(CC(=O)Nc1ccccc1OC)C(=O)CCC(=O)c1ccc(F)cc1`, the inhibition is -7.63%.

For the compound `Cc1sc2ccccc2c1CNC[C@H]1O[C@@H](n2ccc(=O)[nH]c2=O)[C@H](O)[C@@H]1O`, the inhibition was 11.7%.

In the case of `Cc1ccc(-c2cn3cc(C)ccc3n2)cc1`, the inhibition was 71.3% (active).

Take `CCCc1cc(-c2n[nH]c(=S)n2CC)c2ccccc2n1`: the inhibition was 25.6%.

Consider `CC[C@@H](C)[C@H](NC(=O)CCc1c(C)c2cc3c4c(oc3c(C)c2oc1=O)CCCC4)C(=O)O`, for which the inhibition is 56.9% (active).

With `COc1ccc(C2C(C#N)=C(N)Oc3n[nH]c(C)c32)cc1CN1CCN(c2ccc(F)cc2)CC1` (configuration not stated), the inhibition is 16.6%.

Consider `CCCCc1c(-c2ccc(Cl)cc2)ncn1CCc1ccccc1OC`, for which the inhibition is -111%.

With `COc1ccc([N+](=O)[O-])cc1N(CC(=O)Nc1ccccc1C(=O)N1CCOCC1)S(C)(=O)=O`, the inhibition was 3.69%.

`O=C(Nc1ccccc1)c1nnsc1S(=O)(=O)c1ccc(Cl)cc1`: the inhibition was 55.9% (active).

As to `CCOC(=O)C(=Cc1ccccc1)C(=O)c1ccccc1`, the inhibition was 86.9% (active).

Turning to `COc1ccc(C)cc1-n1nnnc1SCC(=O)c1cc(C)n(Cc2ccco2)c1C`, the inhibition is -49.1%.

As for `CC(C)(C)C1CCC(C(=O)Nc2cccnc2)CC1` (configuration not stated), the inhibition was 10%.

In the case of `Cc1cc(C)c(NC(=O)c2oc3ccccc3c2COc2ccccc2)c(C)c1`, the inhibition is 1.23%.

`Cc1ccc(Cc2cncc(O)c2)cc1S(=O)(=O)O`: the inhibition is 9.79%.

For the compound `Cc1c(CCC(=O)N[C@@H](CC(C)C)C(=O)O)c(=O)oc2c(C)c3oc4c(c3cc12)CCCC4`, the inhibition was 31.2%.

Turning to `Nc1cccc(OCCCCCOc2cccc(N)c2)c1`, the inhibition was -55.8%.

For the compound `O=[N+]([O-])c1c(NCCO)cc(Sc2nc3ccccc3s2)c2nonc12`, the inhibition is 87% (active).
